# In PubChem BioAssay (EPA / NIEHS):
# Several values for one entry are separate records, joined by “and”; a condition that tells them apart may be missing. Equal entries are not always repeated. Records with an inconclusive call do not appear. Activity calls are given as the source filed them. How the source made its calls: active means hit-call score of the fitted dose curve at least 0.9, where 1 is the maximum; inconclusive means response in the unintended direction; inactive means score below 0.9.
# Biological target: rat CYP2C12, Cyp2c12 (gene 25011) (UniProt P11510)
# Sequence (P11510 whole entry, looked up): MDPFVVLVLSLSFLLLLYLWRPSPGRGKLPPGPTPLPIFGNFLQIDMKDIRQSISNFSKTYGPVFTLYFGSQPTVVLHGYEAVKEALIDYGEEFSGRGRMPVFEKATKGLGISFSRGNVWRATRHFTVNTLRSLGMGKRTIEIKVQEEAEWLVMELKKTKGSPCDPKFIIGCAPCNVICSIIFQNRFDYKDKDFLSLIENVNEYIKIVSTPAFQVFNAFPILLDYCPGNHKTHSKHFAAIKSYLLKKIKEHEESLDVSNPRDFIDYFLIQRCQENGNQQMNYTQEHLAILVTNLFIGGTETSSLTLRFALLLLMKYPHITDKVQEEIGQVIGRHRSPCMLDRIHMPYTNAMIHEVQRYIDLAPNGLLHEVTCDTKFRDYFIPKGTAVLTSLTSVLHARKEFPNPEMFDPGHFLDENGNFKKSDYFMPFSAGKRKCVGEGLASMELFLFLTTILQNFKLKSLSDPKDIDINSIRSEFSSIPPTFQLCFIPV
# Assay: NVS_ADME_rCYP2C12: NovaScreen (NVS) CYP450-related Enzyme Activity (ADME) Assay for rat CYP2C12 (AID 2283119)
# Method in brief: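 Fluorescent-substrate turnover by recombinant rat CYP2C12, measured at 0.5 h, normalized to acetonitrile vehicle. Chemicals screened first at a single 10 uM concentration in duplicate, with concentration series for actives.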
SMILES,AC50,outcome
CN(C)C(=S)SSC(=S)N(C)C,1980 nM (active),–
CC1COC(Cn2cncn2)(c2ccc(Oc3ccc(Cl)cc3)cc2Cl)O1 (stereo not given),1080 nM (active),–
OC(c1ccc(Cl)cc1)(c1cncnc1)c1ccccc1Cl (stereo not given),3990 nM (active),–
CS/C(C)=N/OC(=O)N(C)SN(C)C(=O)O/N=C(\C)SC,1120 nM (active),–
CCCN(CCC)c1c([N+](=O)[O-])cc(S(N)(=O)=O)cc1[N+](=O)[O-],3080 nM (active),–
CCOC(=O)CC(SP(=S)(OC)OC)C(=O)OCC (stereo not given),6050 nM (active),–
CCOP(=S)(OCC)SCn1c(=O)oc2cc(Cl)ccc21,2170 nM (active),–
COc1ccc(C(c2ccc(OC)cc2)C(Cl)(Cl)Cl)cc1,–,inactive
N#CC(CCc1ccc(Cl)cc1)(Cn1cncn1)c1ccccc1 (stereo not given),250 nM (active),–

# Biological target: rat CYP2C13, Cyp2c13 (gene 171521) (UniProt P20814)
# Sequence (P20814 whole entry, looked up): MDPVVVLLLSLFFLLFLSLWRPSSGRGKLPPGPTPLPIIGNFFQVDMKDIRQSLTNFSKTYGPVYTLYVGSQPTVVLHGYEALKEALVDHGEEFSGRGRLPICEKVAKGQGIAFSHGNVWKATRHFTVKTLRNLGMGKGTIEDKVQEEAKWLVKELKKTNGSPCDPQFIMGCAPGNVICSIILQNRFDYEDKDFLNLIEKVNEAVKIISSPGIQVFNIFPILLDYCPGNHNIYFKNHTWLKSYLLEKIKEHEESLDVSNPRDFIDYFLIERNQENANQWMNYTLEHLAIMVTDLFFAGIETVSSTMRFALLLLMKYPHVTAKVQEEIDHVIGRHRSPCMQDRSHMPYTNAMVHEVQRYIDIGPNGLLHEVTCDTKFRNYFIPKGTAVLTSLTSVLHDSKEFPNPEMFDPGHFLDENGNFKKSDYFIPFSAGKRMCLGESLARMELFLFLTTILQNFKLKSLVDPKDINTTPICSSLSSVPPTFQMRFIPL
# Assay: NVS_ADME_rCYP2C13: NovaScreen (NVS) CYP450-related Enzyme Activity (ADME) Assay for rat CYP2C13 (AID 2283121)
# Method in brief: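 Inhibition is read as decreased fluorescent product formation, referenced to acetonitrile vehicle. Cell-free recombinant rat Cyp2c13 reaction ran 0.75 hour; compounds first at 10 uM in duplicate, then concentration series for actives.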
SMILES,AC50,outcome
CN(C)C(=S)SSC(=S)N(C)C,0.991 µM (active),–
CNC(=S)S,–,inactive
CC1COC(Cn2cncn2)(c2ccc(Oc3ccc(Cl)cc3)cc2Cl)O1 (stereo not given),1.43 µM (active),–
O=C(Nc1ccccc1)Nc1ccnc(Cl)c1,10 µM (active),–
CCOC(=O)CC(SP(=S)(OC)OC)C(=O)OCC (stereo not given),8.12 µM (active),–
CCOP(=S)(OCC)SCn1c(=O)oc2cc(Cl)ccc21,2.09 µM (active),–
CON(C)C(=O)Nc1ccc(Cl)c(Cl)c1,8.64 µM (active) and 6.6 µM (active),–
COc1ccc(C(c2ccc(OC)cc2)C(Cl)(Cl)Cl)cc1,–,inactive

# System: rat CYP3A1, gene 25642
# Assay: NVS_ADME_rCYP3A1: NovaScreen (NVS) CYP450-related Enzyme Activity (ADME) Assay for rat CYP3A1 (AID 2283126)
# Method in brief: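 Compounds went first at 10 uM duplicate, then to series with 20 uM maximum. Fluorescence from substrate turnover by the recombinant enzyme was measured 0.5 h post-dosing, inhibition scored against acetonitrile vehicle.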
SMILES,AC50,outcome
CN(C)C(=S)SSC(=S)N(C)C,3.2 µM (active),–
CNC(=S)S,–,inactive
CC1COC(Cn2cncn2)(c2ccc(Oc3ccc(Cl)cc3)cc2Cl)O1 (stereo not given),0.628 µM (active),–
OC(c1ccc(Cl)cc1)(c1cncnc1)c1ccccc1Cl (stereo not given),2.92 µM (active),–
CCCN(CCC)c1c([N+](=O)[O-])cc(S(N)(=O)=O)cc1[N+](=O)[O-],1.24 µM (active),–
CCCC1COC(Cn2cncn2)(c2ccc(Cl)cc2Cl)O1 (stereo not given),2.08 µM (active),–
COc1nc(C)nc(NC(=O)NS(=O)(=O)c2ccccc2CCC(F)(F)F)n1,7.5 µM (active) and 7.14 µM (active) and 7.37 µM (active),–
CCOC(=O)CC(SP(=S)(OC)OC)C(=O)OCC (stereo not given),1.88 µM (active),–
CO/C=C(/C(=O)OC)c1ccccc1Oc1cc(Oc2ccccc2C#N)ncn1,5.8 µM (active),–
CCOP(=S)(OCC)SCn1c(=O)oc2cc(Cl)ccc21,1.16 µM (active),–
CCON=C(CC)C1=C(O)CC(c2c(C)cc(C)cc2C)CC1=O (stereo not given),4.22 µM (active),–
CON(C)C(=O)Nc1ccc(Cl)c(Cl)c1,–,inactive
COc1ccc(C(c2ccc(OC)cc2)C(Cl)(Cl)Cl)cc1,–,inactive
CCCCNC(=O)OCC#CI,1.46 µM (active) and 4.29 µM (active),–
Cc1ccc(-c2c(Cl)nc(C#N)n2S(=O)(=O)N(C)C)cc1,2.88 µM (active),–
N#CC(CCc1ccc(Cl)cc1)(Cn1cncn1)c1ccccc1 (stereo not given),0.449 µM (active),–
COP(=S)(OC)Oc1nc(Cl)c(Cl)cc1Cl,–,inactive
COC(=O)N(OC)c1ccccc1COc1ccn(-c2ccc(Cl)cc2)n1,1.29 µM (active),–

# Biological target: rat CYP3A2, Cyp3a2 (gene 266682) (UniProt P05183)
# Sequence (P05183 whole entry, looked up): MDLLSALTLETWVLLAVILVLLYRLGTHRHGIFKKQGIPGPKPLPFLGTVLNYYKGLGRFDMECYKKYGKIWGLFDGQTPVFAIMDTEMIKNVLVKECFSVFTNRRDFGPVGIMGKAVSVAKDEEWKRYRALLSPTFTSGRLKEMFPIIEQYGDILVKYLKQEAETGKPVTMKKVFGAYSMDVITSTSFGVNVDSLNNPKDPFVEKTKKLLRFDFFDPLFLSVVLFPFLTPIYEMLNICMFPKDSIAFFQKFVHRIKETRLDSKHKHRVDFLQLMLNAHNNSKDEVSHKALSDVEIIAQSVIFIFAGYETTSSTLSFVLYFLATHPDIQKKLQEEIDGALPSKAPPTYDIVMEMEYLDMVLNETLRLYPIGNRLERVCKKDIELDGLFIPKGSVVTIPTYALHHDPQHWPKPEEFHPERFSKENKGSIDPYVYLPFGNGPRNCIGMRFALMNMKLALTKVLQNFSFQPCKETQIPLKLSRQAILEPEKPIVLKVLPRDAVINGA
# Assay: NVS_ADME_rCYP3A2: NovaScreen (NVS) CYP450-related Enzyme Activity (ADME) Assay for rat CYP3A2 (AID 2283128)
# Method in brief: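 Fluorescence readout of extracted rat CYP3A2 activity 0.5 h post-dose, acetonitrile as negative control. Single-point testing in duplicate at 10 uM, followed by concentration series to a 20 uM maximum for actives.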
SMILES,AC50,outcome
CN(C)C(=S)SSC(=S)N(C)C,2420 nM (active),–
CC1COC(Cn2cncn2)(c2ccc(Oc3ccc(Cl)cc3)cc2Cl)O1 (stereo not given),1350 nM (active),–
OC(c1ccc(Cl)cc1)(c1cncnc1)c1ccccc1Cl (stereo not given),5570 nM (active),–
CS/C(C)=N/OC(=O)N(C)SN(C)C(=O)O/N=C(\C)SC,3390 nM (active),–
CCCN(CCC)c1c([N+](=O)[O-])cc(S(N)(=O)=O)cc1[N+](=O)[O-],2670 nM (active),–
C=CCC1=C(C)[C@@H](OC(=O)[C@@H]2[C@@H](C=C(C)C)C2(C)C)CC1=O,7550 nM (active),–
O=C(Nc1ccccc1)Nc1ccnc(Cl)c1,6440 nM (active),–
CCOC(=O)CC(SP(=S)(OC)OC)C(=O)OCC (stereo not given),306 nM (active),–
CO/C=C(/C(=O)OC)c1ccccc1Oc1cc(Oc2ccccc2C#N)ncn1,6600 nM (active),–
CCOP(=S)(OCC)SCn1c(=O)oc2cc(Cl)ccc21,518 nM (active),–
CCON=C(CC)C1=C(O)CC(c2c(C)cc(C)cc2C)CC1=O (stereo not given),3000 nM (active),–
COc1ccc(C(c2ccc(OC)cc2)C(Cl)(Cl)Cl)cc1,–,inactive
Cc1ccc(-c2c(Cl)nc(C#N)n2S(=O)(=O)N(C)C)cc1,1100 nM (active),–
C=CCC1=C(C)C(OC(=O)C2C(C=C(C)C)C2(C)C)CC1=O (stereo not given),6870 nM (active),–

# Biological target: human Acetylcholinesterase (AChE), ACHE (gene 43) (UniProt P22303)
# Sequence (P22303 whole entry, looked up): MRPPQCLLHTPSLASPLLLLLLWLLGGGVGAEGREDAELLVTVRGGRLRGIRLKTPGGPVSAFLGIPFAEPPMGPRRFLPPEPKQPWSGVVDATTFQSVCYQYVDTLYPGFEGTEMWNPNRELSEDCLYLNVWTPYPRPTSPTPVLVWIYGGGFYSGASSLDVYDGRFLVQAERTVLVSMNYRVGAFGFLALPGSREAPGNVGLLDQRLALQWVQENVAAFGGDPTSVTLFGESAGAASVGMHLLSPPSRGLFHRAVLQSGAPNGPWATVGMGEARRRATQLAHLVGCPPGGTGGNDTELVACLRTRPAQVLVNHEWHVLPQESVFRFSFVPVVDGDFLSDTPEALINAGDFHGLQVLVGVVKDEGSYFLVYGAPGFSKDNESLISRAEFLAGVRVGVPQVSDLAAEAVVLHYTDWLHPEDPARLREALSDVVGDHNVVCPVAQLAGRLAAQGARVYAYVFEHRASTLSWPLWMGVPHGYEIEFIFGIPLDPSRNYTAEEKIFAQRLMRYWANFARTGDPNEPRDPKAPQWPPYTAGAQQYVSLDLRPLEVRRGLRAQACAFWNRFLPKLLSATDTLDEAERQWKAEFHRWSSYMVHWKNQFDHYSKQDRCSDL
# Assay: NVS_ENZ_hAChE: NovaScreen (NVS) Enzymatic Assay for human Acetylcholinesterase (AChE) (AID 2283129)
# Description: NVS_ENZ_hAChE is a biochemical, single-readout assay that uses extracted gene-proteins in a cell-free assay. Measurements were taken 0.33 hour after chemical dosing in a 96-well plate.NVS_ENZ_hAChE is one of one assay component(s) measured or calculated from the NVS_ENZ_hAChE assay. It is designed to make measurements of enzyme activity, a form of enzyme reporter, as detected with absorbance signals by Colorimetric technology.Data from the assay component NVS_ENZ_hAChE was analyzed into 1 assay endpoint. This assay endpoint, NVS_ENZ_hAChE, was analyzed in the positive analysis fitting direction relative to DMSO as the negative control and baseline of activity. Using a type of enzyme reporter, loss-of-signal activity can be used to understand changes in the enzymatic activity as they relate to the gene ACHE. Furthermore, this assay endpoint can be referred to as a primary readout, because this assay has produced multiple assay endpoints where this one serves a enzymatic activity function. To generalize the intended target to other relatable targets, this assay endpoint is annotated to the esterase intended target family, where the subfamily is acetylcholinesterase.
# Binding assays used specific radioligands (tritiated, iodinated) with non-radioactive competitive displacement ligands in agonist or antagonist protocols (as indicated) and various reference compounds and inhibitors to titrate specific binding to receptors and transporters. Most enzyme assays (CYPs, kinases, phosphatases, proteases, HDACs) used recombinant protein and specific substrates (fluorescence mostly, some colorimetric and radioactive) and inhibitors, followed by a biochemical separation of substrate and product. All assays for the biochemical HTS were initially run in duplicate at a single concentration (10 uM for CYP450 assays and 25 uM for all others). […] Each assay was run with positive and negative controls, and concurrent controls on every plate. The follow-up (secondary) screen tested active chemical-pairs in concentration series, as well as a few additional assays not tested in the primary screen, some selected negative inactives, and several cases re-run in the concentration series for confirmatory purposes.
SMILES,outcome,AC50
O=C(O)c1nc(Cl)ccc1Cl,inactive,–
CN(C)C(=S)SSC(=S)N(C)C,–,10600 nM (active)
CNC(=S)S,–,39900 nM (active)
CS/C(C)=N/OC(=O)N(C)SN(C)C(=O)O/N=C(\C)SC,–,4850 nM (active)
COC(=O)C=C(C)OP(=O)(OC)OC,–,6000 nM (active)
COP(=S)(OC)Oc1nc(Cl)c(Cl)cc1Cl,inactive,–
